Assay outcomes (PubChem)
KB-3-1 tox: KB-3-1 parental cell cytotoxicity; Potency, µM (doses to about 46.1 µM), actives largely listed as cytotoxic; AID 1347075; 400,000 compounds, 1.4% hits; KB-3-1 viability, CellTiter-Glo ATP luminescence, 72 h; also: nearly all actives have a fitted effect of over 60% in size
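KB-3-1 cells, DMEM (no phenol red) + 10% FBS; compound by pin transfer, 72 h, 37 °C. Readout: CellTiter-Glo luminescence after 10 min. Data normalized, curve-fitted.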
ATXN2 expr inh: inhibitors of ATXN2 expression; HEK-293 ATXN2-luciferase reporter, luminescence, 24 h; Potency, µM (series often up to 57 µM), most hits filed as inhibitors; 360,000 compounds, 0.72% hits; also: nearly all actives have a fitted effect of over 55% in size
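qHTS (up to 57 uM final) was run with 24 h compound exposure of reporter cells at 37 °C. Each well was multiplexed: SteadyGlo luminescence measured ATXN2-luciferase expression after a fluorogenic Gly-Phe-AFC viability readout (25 uM final).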
HepG2 tox: HepG2 cytotoxicity, counter-screen for TGF-b inhibitors. Potency, µM (highest dose often 46.1 µM), hits mostly cytotoxic. 410,000 compounds, 0.76% hits. HepG2 CAGA-GFP viability, ATP luminescence, 18 h
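CellTiter-Glo luminescence gave cytotoxicity after 18 hours at 37 degrees C. The cells were HepG2 CAGA-GFP in 1% FBS DMEM, stimulated with 500 pg/mL TGF-beta after compound addition. %Activity was normalised to no-cell wells (complete cell-killing) and DMSO (no toxicity), and curves were fitted and classified.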
TGFb SMAD3 inh: inhibitors of TGF-b signaling | HepG2 CAGA-GFP TGF-b/SMAD3 reporter, GFP fluorescence, 18 h; TGF-beta stimulated, 500 pg/mL final | Potency, µM (doses to about 46.1 µM), hits mostly inhibitors | 410,000 compounds, 1.2% hits | AID 588855; also: nearly all actives have a fitted effect of over 65% in size
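Inhibition was scored as loss of TGF-beta-induced (500 pg/mL final, 18 hours, 37 degrees C) GFP in HEPG2 cells carrying a CAGA-GFP reporter, in DMEM with 1% FBS. Well GFP was summed per cell; Activity was normalised to unstimulated and stimulated DMSO wells, then concentration-response fitting.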
KB-V1 MDR tox: kills drug-selected multidrug resistant KB-V1 cells; Potency, µM (titrated, usually from 46.1 µM), actives largely listed as cytotoxic; 400,000 compounds, 3.4% hits; AID 1347076; KB-V1 MDR cells viability, CellTiter-Glo, 72 h; also: nearly all actives have a fitted effect of over 60% in size
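qHTS viability screen in drug-selected KB-V1 MDR cells: 72 h compound treatment at 37 degrees C, ATP luminescence end point.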
S2 tox: cell viability loss in ATXN counter-screen; S2 cells (HEK-293 line with an ATXN2-luciferase reporter) viability, CellTiter-Fluor protease fluorescence, 24 h; Potency, µM (highest dose often 56.7 µM), actives largely listed as cytotoxic; 400,000 compounds, 0.49% hits; also: nearly all actives have a fitted effect of over 40% in size
Each line names hits and unclear results; the compound was inactive in the other large screens. A selection: hits, their analogues and other compounds. The true share with any hit is near 5.9%. Calls follow the shape of the dose curve; as a rule, active = well fitted curve in the direction sought with a large enough effect; inconclusive = small, poorly fitted or top-dose-only effect, or another doubt; inactive = no such curve, though single readings can be large; an effect the other way counts as inactive or inconclusive.

CN(C)c1ccc(/C=C/c2c(Cl)cnc3ccccc23)cc1	KB-3-1 tox inconclusive, KB-V1 MDR tox inconclusive (no result: ATXN2 expr inh, S2 tox)
Cc1ncsc1C(=O)NCc1ccc(N2CCCC2=O)cc1	KB-V1 MDR tox 16µM
Cc1ccc(S(=O)(=O)Nc2ccc(-c3nc4ccc(C)cc4s3)cc2)cc1	HepG2 tox 10µM, TGFb SMAD3 inh inconclusive
COc1cccc(Cn2c(=O)n(CC3CCC(C(=O)N4CCCCC4)CC3)c(=O)c3sccc32)c1 (stereo not given)	ATXN2 expr inh inconclusive, TGFb SMAD3 inh inconclusive, S2 tox inconclusive
COc1ccc(CNS(=O)(=O)CCNC(=O)c2cccc(OC)c2)cc1	KB-V1 MDR tox 16.4µM
Cc1ccnc(NC(c2ccccc2F)c2ccc3cccnc3c2O)c1 (stereo not given)	KB-3-1 tox inconclusive, ATXN2 expr inh inconclusive, TGFb SMAD3 inh inconclusive
CCCCSc1nc2c([nH]1)c(=S)n(C)c(=O)n2C	KB-3-1 tox 7.31µM, ATXN2 expr inh inconclusive, TGFb SMAD3 inh 5.01µM, KB-V1 MDR tox 1.46µM, S2 tox inconclusive
COc1cc(SC)ccc1C(=O)NNC(=O)c1cc(C)oc1C	KB-3-1 tox inconclusive, HepG2 tox 7.9µM, KB-V1 MDR tox inconclusive, S2 tox inconclusive
CC(C)c1cccc(-c2csc(C(C)(O)c3ccc(F)c(F)c3)n2)c1 (stereo not given)	KB-3-1 tox inconclusive, HepG2 tox 20µM, TGFb SMAD3 inh inconclusive, KB-V1 MDR tox inconclusive
O=C(NC(CC(=O)N1CCN(c2ccccc2O)CC1)c1ccccc1)c1ccccc1Cl (stereo not given)	KB-V1 MDR tox 5.8µM
Cc1ncc(CO)c2c1Oc1nc(-c3ccc(Cl)cc3)nc(SCC(=O)N3CCCCC3)c1C2	KB-V1 MDR tox inconclusive
CCCC(CC)Sc1nc2c([nH]1)c(=S)n(C)c(=O)n2C (stereo not given)	KB-3-1 tox inconclusive, TGFb SMAD3 inh 7.94µM, KB-V1 MDR tox 3.66µM
Cn1cc(-c2cnn3c(N)c(Br)c([C@H]4CCCNC4)nc23)cn1	ATXN2 expr inh 0.39µM (no result: KB-3-1 tox, HepG2 tox, TGFb SMAD3 inh, KB-V1 MDR tox, S2 tox)
O=C(c1cccnc1)N1CCN(S(=O)(=O)c2ccc3ccccc3c2)CC1	KB-3-1 tox 16µM, KB-V1 MDR tox 18µM
COc1cc(OC)nc(-n2ncc(Br)c(Br)c2=O)n1	KB-3-1 tox 6.5µM, ATXN2 expr inh inconclusive, HepG2 tox 11µM, TGFb SMAD3 inh 3.5µM, KB-V1 MDR tox inconclusive (no result: S2 tox)
COc1ccc(C(=O)NC(c2ccccc2Cl)c2cc(Cl)c3cccnc3c2O)cc1 (stereo not given)	HepG2 tox 11.2µM, TGFb SMAD3 inh 10µM (no result: KB-3-1 tox, ATXN2 expr inh, KB-V1 MDR tox, S2 tox)
Cc1ccc(-c2noc(C3CCCN(S(=O)(=O)c4ccc5ccccc5c4)C3)n2)o1 (stereo not given)	none
CCCCCCCCNC(=O)CCNC(=O)c1ccc(C(C)(C)C)cc1	TGFb SMAD3 inh inconclusive, KB-V1 MDR tox 13µM
O=C(Nc1ccc2c(c1)OCO2)N1CCN(C/C=C/c2ccccc2)CC1	KB-V1 MDR tox 20.6µM
Cc1cc(C)c(NC(=O)Nc2ccccc2C)c(Cl)c1	HepG2 tox 1.3µM (no result: ATXN2 expr inh)
c1ccc(COc2ccc(-c3cc4nc(NCCCn5ccnc5)ccn4n3)cc2)cc1	S2 tox inconclusive
CCc1ccc(S(=O)(=O)/N=C2\C=C(Nc3cccc(C(=O)O)c3)C(=O)c3ccccc32)cc1	ATXN2 expr inh 32µM, TGFb SMAD3 inh inconclusive, S2 tox 25µM
N#CC(=Cc1ccncc1)c1ccccc1	KB-3-1 tox inconclusive, KB-V1 MDR tox 13µM, S2 tox inconclusive
COc1ccc(OC)c(CCNC(=O)c2cnn(-c3ccccc3)c2-n2cccc2)c1	ATXN2 expr inh inconclusive, TGFb SMAD3 inh inconclusive
Cc1nc2cc(-c3cccc(F)c3)nn2c(C)c1CCC(=O)NC(C)c1ccccc1 (stereo not given)	TGFb SMAD3 inh inconclusive
S=C(Nc1ccccc1)N1CCN(C/C=C/c2ccccc2)CC1	none
C/C(=N\NC(=O)c1ccccn1)c1ccc(Cl)cc1	KB-V1 MDR tox inconclusive
CCOc1ccccc1C1C2CCCCC2(O)CCN1C(=O)c1cccs1 (stereo not given)	KB-V1 MDR tox 23µM
O=[N+]([O-])c1ccc(N2CCC(=NOCc3ccc(Cl)cc3)CC2)cc1	TGFb SMAD3 inh inconclusive, KB-V1 MDR tox 15µM, S2 tox inconclusive
CCC(CC)C(=O)N1c2ccccc2C(C)(c2ccccc2)CC1(C)C (stereo not given)	TGFb SMAD3 inh inconclusive
Cc1ccc([N+](=O)[O-])cc1NC(=O)CCCOc1ccccc1	TGFb SMAD3 inh inconclusive, KB-V1 MDR tox 10µM
CCOc1cc(C2Sc3ccccc3NC3=C2C(=O)c2ccccc23)ccc1O (stereo not given)	ATXN2 expr inh inconclusive, S2 tox 31.6µM
